Measurements published in PubChem BioAssay (EPA / NIEHS).
Activity calls are given as the source filed them. How the source made its calls: active means hit-call score of the fitted dose curve at least 0.9, where 1 is the maximum; inactive means score below 0.9.

What was measured:
[1] = APR_HepG2_CellCycleArrest_24hr: Apredica 24-hour HepG2 Assay for Cell Cycle Arrest (AID 2282905); conditions: imaging, actives raise or lower the signal;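 further: cell cycle arrest scored as ratio of 2N to 4N nuclear DNA content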
Summary of the method: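 Cell cycle arrest is scored from nuclear DNA content measured by high-content imaging of Hoechst 33342-stained HepG2 cells following 24-hour treatment at ten concentrations up to 200 uM, with DMSO as baseline.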

[2] = APR_HepG2_NuclearSize_24hr: Apredica 24-hour HepG2 Assay for Nuclear Size (AID 2282907); conditions: high-content imaging, actives raise or lower the signal
Summary of the method: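 Compounds in DMSO (final 0.5%) were added to human HepG2 hepatoma cells at ten concentrations up to 200 uM for 24 hr. Fixed nuclei were stained with Hoechst 33342, and nuclear diameter was quantified from automated images.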

[3] = APR_HepG2_CellLoss_24hr: Apredica 24-hour HepG2 Assay for Cell Loss (AID 2282908); conditions: high-content imaging;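 on AC50: fit in both directions so a hit may be cell loss or gain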
Summary of the method: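 Cell number is quantified by fluorescence imaging of Hoechst 33342-stained nuclei following dosing at 0.39–200 uM in 0.5% DMSO. Curves are fitted in both directions from the DMSO baseline.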

[4] = APR_HepG2_MicrotubuleCSK_24hr: Apredica 24-hour HepG2 Assay for Microtubule CSK Stabilty (AID 2282909); conditions: HepG2 microtubule cytoskeleton imaging, actives raise or lower the signal
Summary of the method: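 Steps: dose HepG2 for 24 h (0.39–200 uM, 0.5% DMSO); fix 30 min in 3.7% formaldehyde at room temperature; permeabilize; stain alpha-tubulin 60 min; image microtubule cytoskeleton at 20x. Signal change fitted in both directions relative to DMSO.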

[5] = APR_HepG2_MitoticArrest_24hr: Apredica 24-hour HepG2 Assay for Mitotic Arrest (AID 2282910); conditions: high-content imaging, actives raise or lower the signal
Summary of the method: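 HepG2 cells, 24 h exposure at 0.39-200 uM (10 concentrations, duplicate, 0.5% DMSO). Fixed, stained for phospho-histone H3 with Hoechst; imaged by high-content microscopy, bidirectional fit versus DMSO.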

[6] = APR_HepG2_MitoMembPot_24hr: Apredica 24-hour HepG2 Assay for Mitochondrial Membrane Potential (AID 2282911); conditions: imaging, actives raise or lower the signal
Summary of the method: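 HepG2 cells exposed 24 h to 0.39–200 uM compounds in duplicate, 0.5% v/v DMSO final. MitoTracker Red CMXRos 250 nM loaded 30 min before formaldehyde fixation; high-content imaging at 20x, bidirectional fit versus DMSO.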

[7] = APR_HepG2_MitoMass_24hr: Apredica 24-hour HepG2 Assay for Mitochondrial Mass (AID 2282912); conditions: high-content imaging, actives raise or lower the signal
Summary of the method: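 The liver line HepG2 was dosed in duplicate across a 0.39–200 uM series, with final DMSO held at 0.5% v/v, and harvested at 24 hr. High-content imaging measured mitochondrial dye staining.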

[8] = APR_HepG2_p53Act_24hr: Apredica 24-hour HepG2 Assay for p53 Activation (AID 2282913); conditions: high-content imaging, actives raise or lower the signal;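 further: p53 protein immunofluorescence averaged per cell in HepG2 with Hoechst nuclei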
Summary of the method: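 HepG2 cells exposed 24 h to compounds at 0.39–200 uM in duplicate, 0.5% v/v DMSO final; fixed, permeabilized, stained with anti-p53 antibody and Hoechst 33342; fluorescence imaging; bidirectional curve fit versus DMSO.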

[9] = APR_HepG2_CellCycleArrest_72hr: Apredica 72-hour HepG2 Assay for Cell Cycle Arrest (AID 2282914); conditions: high-content imaging, actives raise or lower the signal
Summary of the method: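 HepG2 cells exposed 72 h in duplicate to 0.39–200 uM compound, 0.5% DMSO final. Formaldehyde-fixed, Hoechst 33342-stained nuclei imaged at 20x, six fields per well; DNA content per valid cell quantified by cell-cycle image analysis, bidirectional fit versus DMSO.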

[10] = APR_HepG2_CellLoss_72hr: Apredica 72-hour HepG2 Assay for Cell Loss (AID 2282915); conditions: high-content imaging
Summary of the method: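 HepG2 cells exposed 72 h to compound at 0.39–200 uM (10 concentrations, duplicate) in 0.5% DMSO. Fixed with 3.7% formaldehyde and Hoechst 33342-stained. Imaged at 20x; nuclear count gives cell number, fitted bidirectionally versus DMSO.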

Measured: AC50

Nc1ccc(N=Nc2ccccc2)cc1
active: [1] 75.5 µM | [9] 23.6 µM | [10] 99.4 µM
inactive: [2] | [3] | [4] | [5] | [6] | [7] | [8]

C[N+](C)(C)CC1CO1 (stereo unspecified)
inactive: [2] | [3] | [4] | [5] | [6] | [7] | [8] | [9] | [10]
active: [1] 81.2 µM

Clc1ccc(C(c2ccc(Cl)cc2)C(Cl)Cl)cc1
active: [1] 100 µM | [3] 93.7 µM | [4] 156 µM | [5] 89.6 µM | [6] 63.9 µM | [7] 89.1 µM | [8] 107 µM | [9] 90.9 µM | [10] 93.8 µM
inactive: [2]

CCCCC(CC)COC(=O)c1ccc(C(=O)OCC(CC)CCCC)c(C(=O)OCC(CC)CCCC)c1 (stereo unspecified)
inactive: [1] | [2] | [3] | [4] | [5] | [6] | [7] | [8] | [9] | [10]

OCCCl
inactive: [1] | [2] | [3] | [4] | [5] | [6] | [7] | [8] | [9] | [10]

[Cl-].[Cl-].[Hg+2]
active: [2] 31.9 µM | [3] 31.3 µM | [4] 28.9 µM | [5] 23.7 µM | [6] 74.4 µM | [7] 28 µM | [8] 15.7 µM | [10] 20.3 µM
inactive: [1] | [9]

CCCCCCCCn1sccc1=O
active: [1] 6.2 µM | [2] 10.7 µM | [3] 16.1 µM | [4] 79.4 µM | [5] 7.54 µM | [6] 53.4 µM | [10] 5.76 µM
inactive: [7] | [9]

O=P(OCCCl)(OCCCl)OCCCl
inactive: [1] | [2] | [3] | [4] | [5] | [6] | [7] | [8] | [9] | [10]

Cc1ccc(N=C=O)cc1N=C=O
inactive: [1] | [3] | [4] | [5] | [6] | [7] | [8] | [9] | [10]

CN(C)C(=O)Nc1ccc(Cl)cc1
inactive: [1] | [3] | [4] | [5] | [6] | [7] | [8] | [9] | [10]

c1ccc(N=Nc2ccccc2)cc1
active: [1] 63.1 µM
inactive: [2] | [3] | [4] | [5] | [6] | [7] | [9] | [10]

O=[N+]([O-])c1ccc(Oc2ccc(Cl)cc2Cl)cc1
inactive: [1] | [4] | [5] | [6] | [7] | [9]
active: [3] 80.8 µM | [10] 89.7 µM

C[C@]12C=CC3=C4CCC(=O)C=C4CC[C@H]3[C@@H]1CC[C@@H]2O
inactive: [1] | [2] | [4] | [6] | [7] | [9]
active: [3] 26.1 µM | [5] 32.7 µM | [10] 21.7 µM

CC(C)(C)C(O)(CCc1ccc(Cl)cc1)Cn1cncn1 (stereo unspecified)
active: [3] 104 µM | [4] 115 µM | [5] 107 µM | [7] 124 µM | [9] 102 µM | [10] 116 µM
inactive: [1] | [2] | [6]

Nc1ccc(Oc2ccc(N)cc2)cc1
inactive: [1] | [3] | [4] | [5] | [6] | [7] | [8] | [9] | [10]

CC(C)(O)c1cnn2c(-c3ccc(F)c(-c4c(F)cccc4C#N)c3)cnc2n1
active: [3] 23.4 µM | [4] 89.9 µM | [5] 42.1 µM | [6] 33.1 µM | [7] 81.4 µM | [10] 23.9 µM
inactive: [1] | [2] | [9]

Cc1ccc(N)c(N)c1
inactive: [1] | [2] | [3] | [4] | [5] | [6] | [7] | [9] | [10]

CCCCCOC(=O)c1ccccc1C(=O)OCCCCC
inactive: [1] | [3] | [4] | [5] | [6] | [7] | [8]
active: [9] 95.9 µM | [10] 106 µM

[As]#[In]
inactive: [1] | [3] | [4] | [5] | [6] | [7] | [8] | [9] | [10]

CN(C)[C@@H]1C(=O)C(C(N)=O)=C(O)[C@@]2(O)C(=O)C3=C(O)c4c(O)cccc4[C@@](C)(O)[C@H]3C[C@@H]12
inactive: [1] | [2] | [3] | [4] | [5] | [6] | [7] | [9] | [10]
